According to paper PMC7819943, “Rice protein-binding microarrays: a tool to detect cis-acting elements near promoter regions in rice”:
In all, about 35,000 sequences were measured (“fluorescence intensity (a.u.)”: median about 10,000, highest 2% from about 52,000 on). The sample holds the highest values, similar sequences and a random draw of the others, so the mix is not that of the screen.

The sequences below were run against T1, OsWOX13 (Oryza sativa, UniProt Q5QMM3 1-267) (assay: protein-binding microarray (RPBM); PBS, 2% BSA, 51.3 ng/ul salmon testes DNA, 50 uM zinc acetate, 200 nM TF, 25 C, 1 h; high values mean tight binding). Conditions: protein: recombinant; tags: N-terminal polyhistidine and DsRed monomer fusion (pET32a); label: CyDye5-dUTP incorporated in the synthesized complementary strand; 3' TTTTT single-stranded linker to array surface; dsDNA, one strand shown.
T1 sequence: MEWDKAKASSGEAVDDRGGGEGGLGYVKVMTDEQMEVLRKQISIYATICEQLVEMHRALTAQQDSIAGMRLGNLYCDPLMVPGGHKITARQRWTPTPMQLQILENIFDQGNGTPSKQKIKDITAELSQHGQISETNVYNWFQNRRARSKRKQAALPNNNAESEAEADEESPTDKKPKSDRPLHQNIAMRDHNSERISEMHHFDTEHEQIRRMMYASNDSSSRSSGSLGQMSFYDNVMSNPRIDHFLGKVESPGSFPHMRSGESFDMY
Procedure, shortened: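 Transcription factors were each fused at the N-terminus to a polyhistidine tag plus DsRed and expressed in E. coli BL21-CodonPlus before Ni–NTA purification. Binding to a double-stranded custom Agilent array was carried out with 200 nM protein at 25 °C for 1 h in PBS, 2% BSA, salmon testes DNA and 50 µM zinc acetate. The binding signal is per-feature fluorescence intensity, in arbitrary units, on an Axon 4000B scanner.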

Point of comparison: “TGAAAGAAGAGATGATTGGGAAACACCATTAATAGGGTGGCGGAGTCACCTAGTGCAG”, binding signal 10500 fluorescence intensity (a.u.). Against it:
- TCAATTAATATATAATTGGCATTGGGTTTGATCATCTCTGCGGAGTCACCTAGTGCAG — higher, 50700 fluorescence intensity (a.u.)
- CATGTTAATTTGGGACGAGAGTCGGACTCCTATTTCCTTTCGGAGTCACCTAGTGCAG — lower, 7570 fluorescence intensity (a.u.)
- AAAATTGATGTTCTCTTTGGTGCATTTCTTTCTTATTGTCCGGAGTCACCTAGTGCAG — higher, 26800 fluorescence intensity (a.u.)
- CAATTATCAATCAGTCTGAAATCTTGCATTTGCATTTGCACGGAGTCACCTAGTGCAG — higher, 22400 fluorescence intensity (a.u.)
- TAAGACTAATTATTCTTTTAGTAATAGACGACGTACTCGCCGGAGTCACCTAGTGCAG — higher, 22300 fluorescence intensity (a.u.)
- TTTGATTGTGGTTATTGCACTGAAATTTTACAGATATTGTCGGAGTCACCTAGTGCAG — higher, 31800 fluorescence intensity (a.u.)
- ATCCCTAATACGATTTACATGATTAGAGGAGAGACAATTTCGGAGTCACCTAGTGCAG — lower, 4470 fluorescence intensity (a.u.)
- TATTTTAGATTGATATACAATCTTTTGTGGTGTTAGCACTCGGAGTCACCTAGTGCAG — higher, 52900 fluorescence intensity (a.u.)
- GTGCATTATCGATCATAATTAGCAGGTGAGAGATATTTAACGGAGTCACCTAGTGCAG — lower, 4060 fluorescence intensity (a.u.)
- ACGTGATACATCTTGTTCTAGATTTGTTTAATTTAAGCCACGGAGTCACCTAGTGCAG — lower, 3240 fluorescence intensity (a.u.)
- GTAGATATTGATGATTTATATAACTTTGTTGTTGATGACTCGGAGTCACCTAGTGCAG — higher, 14500 fluorescence intensity (a.u.)
- TTAATTGATTTAGTTGGTGACCTTATATCTTGTTTAGATACGGAGTCACCTAGTGCAG — higher, 60600 fluorescence intensity (a.u.)
- ACTTGCATGCTTAATTGATTTAGTTGGTGACCTTATATCTCGGAGTCACCTAGTGCAG — higher, 37800 fluorescence intensity (a.u.)
- ATATAATTATAATTTATTTTATTGTGACTTGATTTATCATCGGAGTCACCTAGTGCAG — higher, 36400 fluorescence intensity (a.u.)
- ATTAATTAATTAGTGATCATACATAATTGAGGTGATTTATCGGAGTCACCTAGTGCAG — higher, 65000 fluorescence intensity (a.u.)
- AATTGTCCCTGATTGACACCTCTTACTTGACCCTTCTTTCCGGAGTCACCTAGTGCAG — higher, 42600 fluorescence intensity (a.u.)
- AATGATTGACAATACTTAGATTTCTTCCCTTAATTACATCCGGAGTCACCTAGTGCAG — higher, 54400 fluorescence intensity (a.u.)
- GAGCAGCAGCTTAATTGGATCATCGAATCTCGCACCGCCACGGAGTCACCTAGTGCAG — lower, 4860 fluorescence intensity (a.u.)
- TAAACTTAATTTTAAAATCATAATTCAGAAATGTGGTGAACGGAGTCACCTAGTGCAG — higher, 30500 fluorescence intensity (a.u.)
- ATGACTTGACGAGGTAAATAAAATTGGACCGGGCAGCAAACGGAGTCACCTAGTGCAG — lower, 3900 fluorescence intensity (a.u.)
- CCCTAATCCCATTTAATCAGCACAGCTTCTTAATTACTCCCGGAGTCACCTAGTGCAG — lower, 6810 fluorescence intensity (a.u.)
- ATATTCAGCTGATTGGGGCATTGGGTATTTGCAGTGAGCACGGAGTCACCTAGTGCAG — higher, 18500 fluorescence intensity (a.u.)
- TCTGAGATTTATTGATTAGATTATAACGTAATCGTTGTTACGGAGTCACCTAGTGCAG — higher, 29300 fluorescence intensity (a.u.)
- GTATTAATTGGGGTGATTCATGACAACGATGAGATATTAACGGAGTCACCTAGTGCAG — higher, 32700 fluorescence intensity (a.u.)
- GAAGTTATTAACAAATTAGATACATCTCTTGTTTAGATTACGGAGTCACCTAGTGCAG — lower, 4700 fluorescence intensity (a.u.)
- CTCTGATAGATTGCGACCTTCTTGTTGTTTAACAACGTTACGGAGTCACCTAGTGCAG — higher, 54000 fluorescence intensity (a.u.)
- TATTAATTGAGTGAGATTTGGGGTATTCAGTCGACTGGCACGGAGTCACCTAGTGCAG — higher, 54900 fluorescence intensity (a.u.)
- ACACACAGCGGCAAAATTGACACATTACACATCAGGAATCCGGAGTCACCTAGTGCAG — lower, 5060 fluorescence intensity (a.u.)
- TGTCGTCAAAATTTGATGGAATTCACACGAATTTAGCAACCGGAGTCACCTAGTGCAG — lower, 5150 fluorescence intensity (a.u.)
- TACTAATGATTTTATGTAGAACATCATCACATATCTTATACGGAGTCACCTAGTGCAG — higher, 15800 fluorescence intensity (a.u.)
- TAATAATAATAATAATAATAATAATAATAACACATCGCACCGGAGTCACCTAGTGCAG — lower, 4120 fluorescence intensity (a.u.)
- ATAACATTATCATTATAGACATTGATATATGAGATAATAGCGGAGTCACCTAGTGCAG — lower, 6010 fluorescence intensity (a.u.)
- GATTTATTGACATCTATATGAATATAGACATTGATAAAAGCGGAGTCACCTAGTGCAG — lower, 8710 fluorescence intensity (a.u.)
- TTGATTGCCTCAGGTGGTCCGGACACCGTCTCAACATCCACGGAGTCACCTAGTGCAG — higher, 17700 fluorescence intensity (a.u.)
- TTGCTATTTGTTGGTTTGATTTATTGCTACTGCAACAGATCGGAGTCACCTAGTGCAG — lower, 3880 fluorescence intensity (a.u.)
- TTCTATGATTGATTGGTCGATAGGAAGACATATAACAGCGCGGAGTCACCTAGTGCAG — higher, 65500 fluorescence intensity (a.u.)
- TTCGAATCTCTGATTGGGAGTTCAGGTCAGAGACGTTCAGCGGAGTCACCTAGTGCAG — higher, 14700 fluorescence intensity (a.u.)
- CTTTGACAGATTGGTGGGAGATAAGAGAAATGAGGAGGTGCGGAGTCACCTAGTGCAG — higher, 51900 fluorescence intensity (a.u.)
- CTGATGATTGGTCAGCAGAGAAGACAGGTGGGATATCGAGCGGAGTCACCTAGTGCAG — higher, 52900 fluorescence intensity (a.u.)
- TGTTGATTTGCTACCCTTCCTTCCGTCCTCAACATTATCACGGAGTCACCTAGTGCAG — higher, 31600 fluorescence intensity (a.u.)
- TTGATTTGGTTGATTGCCTCCTTCGTTCGTCCACGCTCAACGGAGTCACCTAGTGCAG — higher, 57100 fluorescence intensity (a.u.)
- GGTTTGATTGGTTGGAAACAGAGGGGTTCTACTGCTGCGACGGAGTCACCTAGTGCAG — higher, 55700 fluorescence intensity (a.u.)
- CCGTGCTGCATGATTGACCAAACAGACCATGTTGGTTTTGCGGAGTCACCTAGTGCAG — higher, 29000 fluorescence intensity (a.u.)
- CCCAATTAAATAATGCCAATTGGGTTTGATCTAATGCTGGCGGAGTCACCTAGTGCAG — higher, 15200 fluorescence intensity (a.u.)
- ATCAATCAATCAATCAATCAGCAAAGAGCATCCCAAACAACGGAGTCACCTAGTGCAG — higher, 33900 fluorescence intensity (a.u.)
- AAGGTTGTTAATTACAAACCATGTTTCGTACTACAACTCTCGGAGTCACCTAGTGCAG — lower, 4580 fluorescence intensity (a.u.)
- GTGACAAACTGACAACAGGTTGTTTAGTTTTCCATGATTACGGAGTCACCTAGTGCAG — lower, 4530 fluorescence intensity (a.u.)
- GAATCTATTAAGCCTAATTAATCCGTTATTATAGCAAATACGGAGTCACCTAGTGCAG — lower, 6470 fluorescence intensity (a.u.)
- AAGGCACGTTGATTGGACTAGTAGTACTACTACGTAGTAGCGGAGTCACCTAGTGCAG — higher, 18400 fluorescence intensity (a.u.)
- ACCATTGATGGTCCCAATTTAAAATATTTGGCCGAATCTTCGGAGTCACCTAGTGCAG — lower, 3840 fluorescence intensity (a.u.)
- AATAAAATAAATGATCAAATGAATTATGAAAACTCGTGACCGGAGTCACCTAGTGCAG — lower, 5260 fluorescence intensity (a.u.)
- GTCGAAAATTATATCGGAATTAGCAGAGTGTGGCATAGCACGGAGTCACCTAGTGCAG — lower, 4260 fluorescence intensity (a.u.)
- AGTAAAATGATTTGTAGTGTTAATAATAAAGAATAAATTACGGAGTCACCTAGTGCAG — lower, 10000 fluorescence intensity (a.u.)
